“And” between values parts separate entries of the source, which are not always exact repeats. Equal entries are not always repeated. Records with an inconclusive call do not appear. More than one record can exist for a structure, and the calls need not agree. The source made the active and inactive calls. The calls were made as follows, unless noted: active = hit-call score of the fitted dose curve at least 0.9, where 1 is the maximum; inactive = score below 0.9.
How the values were obtained:
[1] = ATG_TCF_b_cat_CIS: Attagene CIS-FACTORIAL HepG2 Assay for human T-Cell-Factor with beta-catenin (TCF/b-cat) (AID 2282965); conditions: HepG2 TCF/beta-catenin cis-reporter transcription, actives raise or lower the signal
Summary of the method: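 Using capillary electrophoresis as the read-out, labelled reporter cDNA fragments from transiently transfected HepG2 were sized and quantified. Exposure lasted 24 hours; activity in either direction was referenced to DMSO.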

[2] = ATG_TAL_CIS: Attagene CIS-FACTORIAL HepG2 Assay for human TAL Basal Promoter (AID 2282966); conditions: HepG2 Attagene cis-factorial TAL promoter reporter; actives raise or lower the signal;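 also: background control endpoint measuring basal TAL promoter reporter mRNA not a specific factor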
Summary of the method: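 Fluorescence of labelled reporter cDNA fragments, resolved by capillary electrophoresis, gave the readout. Human HepG2 liver cells carried transiently transfected cis-element reporter units and were treated for 24 hours; activity was fitted bidirectionally against DMSO.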

[3] = ATG_TGFb_CIS: Attagene CIS-FACTORIAL HepG2 Assay for human Transforming Growth Factor (TGF) (AID 2282967); conditions: HepG2 Attagene CIS TGFb reporter, mRNA transcription; actives raise or lower the signal
Summary of the method: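 HepG2 cells transiently transfected with cis-promoter-driven multiple reporter units measure endogenous TF activity; reporter mRNA quantified at 24 h by RT-PCR, FAM labeling, HpaI digestion and capillary electrophoresis. Bidirectional fit vs DMSO.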

[4] = ATG_VDRE_CIS: Attagene CIS-FACTORIAL HepG2 Assay for human Vitamin D Receptor Element (VDRE) (AID 2282968); conditions: HepG2 VDRE cis-reporter transcription, actives raise or lower the signal
Summary of the method: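 HepG2 cells transiently transfected with cis-element reporter units, dosed 24 h; reporter mRNA measured by RT-PCR, 6-FAM labeling, HpaI digestion and capillary electrophoresis. Activity fitted bidirectionally against DMSO baseline.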

[5] = molecular target: Estrogen receptor (Homo sapiens) (UniProt P03372); experiment: ATG_ERa_TRANS: Attagene TRANS-FACTORIAL HepG2 Assay for human Estrogen Receptor alpha (ERa) (AID 2282970; active = hit-call score of the fitted dose curve at least 0.9, where 1 is the maximum); conditions: HepG2 Attagene TRANS ERa GAL4 reporter, mRNA
Summary of the method: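 Human liver HepG2, transient transfection of multiple GAL4-UAS reporter units; TRANS format (exogenous NR-Gal4 chimera). 24 h dosing. Readout: reporter mRNA, RT-PCR, 6-FAM primer extension, HpaI digest, capillary electrophoresis. Positive direction vs DMSO.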

[6] = molecular target: X-box-binding protein 1 (Homo sapiens) (UniProt P17861); experiment: ATG_Xbp1_CIS: Attagene CIS-FACTORIAL HepG2 Assay for human X-box Binding Protein 1 (XBP1) (AID 2282972); conditions: HepG2 XBP1 cis-element reporter, Attagene multiplex; actives raise or lower the signal
Summary of the method: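 HepG2 cells transiently transfected with cis-regulated multiple reporter transcription units; endogenous transcription factor activity measured 24 hours after chemical dosing. Reporter mRNA quantified by RT-PCR, 6-FAM primer extension, HpaI digestion and capillary electrophoresis; bidirectional fitting versus DMSO.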

[7] = ATG_M_19_TRANS: Attagene TRANS-FACTORIAL HepG2 Assay for M19 Transcription Factor (Internal Marker) (AID 2282974; active = hit-call score of the fitted dose curve at least 0.9, where 1 is the maximum); conditions: HepG2 Attagene TRANS-FACTORIAL M19 internal marker reporter
Summary of the method: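 HepG2 cells transiently transfected with multiple GAL4-UAS reporter transcription units were exposed to chemicals for 24 h. Reporter mRNA was read by RT-PCR, 6-FAM primer extension, HpaI digestion and capillary electrophoresis; gain of signal fitted relative to DMSO.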

[8] = ATG_GAL4_TRANS: Attagene TRANS-FACTORIAL HepG2 Assay for GAL4 (Internal Marker) (AID 2282976; active = hit-call score of the fitted dose curve at least 0.9, where 1 is the maximum); conditions: HepG2 Attagene TRANS GAL4 internal marker reporter
Summary of the method: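 First, HepG2 cells were transfected with reporter units under GAL4-UAS control. Next, they were treated with chemical for 24 h. Finally, RNA was reverse-transcribed, PCR-amplified, FAM-labelled and resolved by capillary electrophoresis, with induction scored against DMSO.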

[9] = molecular target: Glucocorticoid receptor (Homo sapiens) (UniProt P04150); experiment: ATG_GR_TRANS: Attagene TRANS-FACTORIAL HepG2 Assay for human Glucocorticoid Receptor (GR) (AID 2282978; active = hit-call score of the fitted dose curve at least 0.9, where 1 is the maximum;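 also: activators score as hits since higher reporter transcript over DMSO is fitted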); conditions: HepG2 Attagene TRANS GR reporter, mRNA transcription
Summary of the method: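 HepG2 cells transiently transfected with multiplexed reporter units in which chimeric NR-GAL4 proteins drive GAL4-UAS reporters; 24 h compound exposure. Reporter mRNA measured by RT-PCR, 6-FAM labelling, HpaI digestion and capillary electrophoresis; gain-of-signal fitted versus DMSO.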

[10] = molecular target: Oxysterols receptor LXR-beta (Homo sapiens) (UniProt P55055); experiment: ATG_LXRb_TRANS: Attagene TRANS-FACTORIAL HepG2 Assay for human Liver X Receptor beta (LXRb) (AID 2282981; active = hit-call score of the fitted dose curve at least 0.9, where 1 is the maximum); conditions: HepG2 Attagene TRANS GAL4-LXRb reporter, mRNA
Summary of the method: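 HepG2 cells transiently transfected with multiple reporter transcription units carrying chimeric NR-Gal4 proteins acting on GAL4-UAS reporters; compound exposure 24 h. Reporter mRNA quantified by RT-PCR, 6-FAM labelling, HpaI digestion and capillary electrophoresis; gain of signal versus DMSO.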

[11] = ATG_M_06_TRANS: Attagene TRANS-FACTORIAL HepG2 Assay for M06 Transcription Factor (Internal Marker) (AID 2282983; active = hit-call score of the fitted dose curve at least 0.9, where 1 is the maximum;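 also: reporter transcript level by RT-PCR then capillary electrophoresis fluorescence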); conditions: HepG2 Attagene TRANS M06 internal marker reporter
Summary of the method: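 Transfect HepG2 with MRTUs → dose compounds 24 h → isolate RNA, oligo(dT) RT → PCR with reporter primers → 6-FAM primer extension → HpaI digest → CE fragment analysis. Positive direction vs DMSO.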

[12] = ATG_M_32_TRANS: Attagene TRANS-FACTORIAL HepG2 Assay for M32 Transcription Factor (Internal Marker) (AID 2282984; active = hit-call score of the fitted dose curve at least 0.9, where 1 is the maximum;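 also: transcript level of a background control reporter unit measured by RT-PCR and capillary electrophoresis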); conditions: HepG2 Attagene TRANS M32 internal marker reporter
Summary of the method: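 HepG2 cells transiently transfected with multiple GAL4-UAS reporter transcription units, dosed for 24 hours; reporter mRNA quantified by RT-PCR, 6-FAM primer extension, HpaI digestion and capillary electrophoresis. Gain-of-signal fitted versus DMSO baseline; internal background-control marker.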

[13] = molecular target: Transcriptional activator Myb (Homo sapiens) (UniProt P10242); experiment: ATG_Myb_CIS: Attagene CIS-FACTORIAL HepG2 Assay for human Myeloblastosis (Myb) Proto-Oncogene Transcription Factor (AID 2282986); conditions: HepG2 Attagene CIS-FACTORIAL Myb reporter transcription; actives raise or lower the signal
Summary of the method: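 HepG2 cells were transiently transfected with cis-regulated multiple reporter transcription units reflecting endogenous Myb activity, then exposed to compound for 24 hours. Reporter mRNA was measured by RT-PCR with capillary electrophoresis; bidirectional fitting versus DMSO baseline.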

[14] = molecular target: Nuclear respiratory factor 1 (Homo sapiens) (UniProt Q16656); experiment: ATG_NRF1_CIS: Attagene CIS-FACTORIAL HepG2 Assay for human Nuclear Respiratory Factor 1 (NRF1) Orphan Gene (AID 2282987); conditions: HepG2 NRF1 cis-element reporter, Attagene multiplex; actives raise or lower the signal
Summary of the method: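 HepG2 cells transiently transfected with multiple reporter transcription units under cis-regulatory promoter control, so endogenous transcription-factor activity is read. After 24 h compound exposure, reporter mRNA quantified by RT-PCR, fluorescent labelling, HpaI digestion and capillary electrophoresis; bidirectional fitting versus DMSO.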

[15] = ATG_NFI_CIS: Attagene CIS-FACTORIAL HepG2 Assay for human Nuclear Factor I (NFI) (AID 2282989); conditions: HepG2 cis-regulatory reporter, NFI response element transcription; actives raise or lower the signal
Summary of the method: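 Endogenous TF activity in HepG2 cells transiently transfected with cis-element-driven multiplexed reporter units, read 24 h after dosing. Reporter mRNA quantified by RT-PCR, 6-FAM labelling, HpaI digestion and capillary electrophoresis; bidirectional fit versus DMSO.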

[16] = molecular target: Oxysterols receptor LXR-alpha (Homo sapiens) (UniProt Q13133); experiment: ATG_LXRa_TRANS: Attagene TRANS-FACTORIAL HepG2 Assay for human Liver X Receptor alpha (LXRa) (AID 2282980; active = hit-call score of the fitted dose curve at least 0.9, where 1 is the maximum); conditions: HepG2 Attagene TRANS reporter, LXRa transactivation
Summary of the method: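 Transfect HepG2 with GAL4-UAS multiplex reporter constructs (TRANS format, chimeric receptor-GAL4); treat 24 h; extract RNA, reverse-transcribe, PCR-amplify, FAM-label, HpaI-digest; resolve fragments by capillary electrophoresis. Upward response vs DMSO.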

[17] = molecular target: Bile acid receptor (Homo sapiens) (UniProt Q96RI1); experiment: ATG_FXR_TRANS: Attagene TRANS-FACTORIAL HepG2 Assay for Farnesoid X Receptor (FXR) (AID 2282979; active = hit-call score of the fitted dose curve at least 0.9, where 1 is the maximum;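 also: hits raise reporter mRNA above DMSO so AC50 marks FXR activation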); conditions: HepG2 Attagene TRANS FXR-GAL4 reporter transcription
Summary of the method: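 Transient transfection of HepG2 with multiplexed GAL4-UAS reporter units; exogenous FXR-GAL4 chimera. Dose 24 h → TriZol RNA → oligo(dT) RT → PCR, 6-FAM primer extension, HpaI cut → CE. Gain vs DMSO.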

[18] = molecular target: Hepatocyte nuclear factor 4-alpha (Homo sapiens) (UniProt P41235); experiment: ATG_HNF4a_TRANS: Attagene TRANS-FACTORIAL HepG2 Assay for human Hepatocyte Nuclear Factor 4 alpha (HNF4a) (AID 2282982; active = hit-call score of the fitted dose curve at least 0.9, where 1 is the maximum); conditions: HepG2 HNF4a transactivation reporter, mRNA readout
Summary of the method: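 HepG2 cells transiently transfected with multiplexed GAL4-UAS reporter units responsive to chimeric NR-GAL4 proteins; compound exposure 24 h. Reporter mRNA quantified by RT-PCR, 6-FAM labelling, HpaI digestion and capillary electrophoresis; gain of signal versus DMSO baseline.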

[19] = molecular target: Nuclear receptor subfamily 4 group A member 2 (Homo sapiens) (UniProt P43354); experiment: ATG_NURR1_TRANS: Attagene TRANS-FACTORIAL HepG2 Assay for human Nuclear Receptor Related Protein 1 (NURR1) (AID 2282985; active = hit-call score of the fitted dose curve at least 0.9, where 1 is the maximum); conditions: HepG2 Attagene TRANS reporter, mRNA readout
Summary of the method: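 HepG2 cells transiently transfected with GAL4-UAS reporter units and chimeric NR-Gal4 constructs; chemical exposure 24 h. Reporter mRNA quantified by RT-PCR, fluorescent labelling and capillary electrophoresis; gain of signal fitted relative to DMSO baseline.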

[20] = molecular target: Steroid hormone receptor ERR1 (Homo sapiens) (UniProt P11474); experiment: ATG_ERRa_TRANS: Attagene TRANS-FACTORIAL HepG2 Assay for human Estrogen-Related Receptor alpha (ERRa) (AID 2282971; active = hit-call score of the fitted dose curve at least 0.9, where 1 is the maximum); conditions: HepG2 Attagene TRANS reporter, ERRa transactivation
Summary of the method: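 Reporter transcript induction was quantified by RT-PCR and capillary electrophoresis of FAM-labelled, HpaI-cut products after 24 h treatment of HepG2 cells carrying transiently transfected GAL4-UAS reporter units and an exogenous ERRa-Gal4 fusion; activity scored as increase over DMSO.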

Measured: AC50

Chain of Oxysterols receptor LXR-alpha (Homo sapiens) (Q13133 whole entry, looked up, the tested form may be a part): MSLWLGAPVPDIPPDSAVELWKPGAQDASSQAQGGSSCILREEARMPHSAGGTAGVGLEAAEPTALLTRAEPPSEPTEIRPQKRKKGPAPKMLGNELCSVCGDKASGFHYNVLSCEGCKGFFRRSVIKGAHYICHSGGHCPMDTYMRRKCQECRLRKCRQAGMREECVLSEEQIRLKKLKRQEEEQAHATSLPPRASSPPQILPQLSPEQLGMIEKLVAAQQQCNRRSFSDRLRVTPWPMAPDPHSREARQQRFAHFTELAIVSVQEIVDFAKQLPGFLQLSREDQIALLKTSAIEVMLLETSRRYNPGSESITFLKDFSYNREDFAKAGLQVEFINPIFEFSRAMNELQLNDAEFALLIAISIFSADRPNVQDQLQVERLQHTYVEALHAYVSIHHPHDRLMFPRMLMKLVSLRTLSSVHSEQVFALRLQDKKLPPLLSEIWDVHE
Chain of Oxysterols receptor LXR-beta (Homo sapiens) (P55055 whole entry, looked up, the tested form may be a part): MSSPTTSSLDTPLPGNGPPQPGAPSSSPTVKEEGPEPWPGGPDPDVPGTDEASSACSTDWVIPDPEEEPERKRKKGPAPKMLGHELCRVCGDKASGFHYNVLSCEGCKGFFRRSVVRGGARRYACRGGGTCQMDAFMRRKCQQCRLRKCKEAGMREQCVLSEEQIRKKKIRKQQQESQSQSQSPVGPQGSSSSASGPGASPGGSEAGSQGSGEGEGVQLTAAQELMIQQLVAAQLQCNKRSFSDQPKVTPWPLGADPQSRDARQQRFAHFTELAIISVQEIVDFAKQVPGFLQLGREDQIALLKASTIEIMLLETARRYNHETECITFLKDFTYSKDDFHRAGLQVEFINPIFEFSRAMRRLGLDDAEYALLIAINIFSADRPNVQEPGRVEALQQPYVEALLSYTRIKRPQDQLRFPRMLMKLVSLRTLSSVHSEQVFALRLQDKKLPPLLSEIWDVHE
Chain of Hepatocyte nuclear factor 4-alpha (Homo sapiens) (P41235 whole entry, looked up, the tested form may be a part): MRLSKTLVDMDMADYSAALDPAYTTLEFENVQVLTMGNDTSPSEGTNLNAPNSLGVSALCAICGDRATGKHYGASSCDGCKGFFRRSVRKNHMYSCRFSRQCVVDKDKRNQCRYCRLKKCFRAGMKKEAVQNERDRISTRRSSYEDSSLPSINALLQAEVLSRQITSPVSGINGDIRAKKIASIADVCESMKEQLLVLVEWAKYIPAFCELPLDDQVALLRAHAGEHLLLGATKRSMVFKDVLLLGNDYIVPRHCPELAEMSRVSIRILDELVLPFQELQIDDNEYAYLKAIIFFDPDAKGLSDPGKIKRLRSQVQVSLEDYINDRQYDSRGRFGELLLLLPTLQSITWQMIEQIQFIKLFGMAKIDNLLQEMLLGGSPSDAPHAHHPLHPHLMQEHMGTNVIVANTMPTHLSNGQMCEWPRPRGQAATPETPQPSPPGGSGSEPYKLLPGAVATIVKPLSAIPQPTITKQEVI
Chain of Transcriptional activator Myb (Homo sapiens) (P10242 whole entry, looked up): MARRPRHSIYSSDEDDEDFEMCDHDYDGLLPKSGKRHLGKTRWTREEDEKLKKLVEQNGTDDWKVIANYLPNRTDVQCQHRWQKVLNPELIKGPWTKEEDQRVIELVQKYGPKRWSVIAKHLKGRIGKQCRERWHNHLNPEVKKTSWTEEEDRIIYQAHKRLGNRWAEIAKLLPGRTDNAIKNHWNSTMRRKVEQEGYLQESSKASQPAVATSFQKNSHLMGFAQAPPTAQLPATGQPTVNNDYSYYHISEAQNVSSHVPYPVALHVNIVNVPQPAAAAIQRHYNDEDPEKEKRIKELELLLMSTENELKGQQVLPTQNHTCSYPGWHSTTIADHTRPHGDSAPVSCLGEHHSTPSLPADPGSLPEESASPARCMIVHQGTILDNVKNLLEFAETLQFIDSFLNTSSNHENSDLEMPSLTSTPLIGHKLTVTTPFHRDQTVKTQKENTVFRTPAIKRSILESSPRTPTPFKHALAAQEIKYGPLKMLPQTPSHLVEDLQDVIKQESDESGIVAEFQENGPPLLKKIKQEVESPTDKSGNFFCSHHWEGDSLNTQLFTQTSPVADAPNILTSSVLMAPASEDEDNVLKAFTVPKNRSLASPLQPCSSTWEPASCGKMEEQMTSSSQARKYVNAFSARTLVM
Chain of Estrogen receptor (Homo sapiens) (P03372 whole entry, looked up, the tested form may be a part): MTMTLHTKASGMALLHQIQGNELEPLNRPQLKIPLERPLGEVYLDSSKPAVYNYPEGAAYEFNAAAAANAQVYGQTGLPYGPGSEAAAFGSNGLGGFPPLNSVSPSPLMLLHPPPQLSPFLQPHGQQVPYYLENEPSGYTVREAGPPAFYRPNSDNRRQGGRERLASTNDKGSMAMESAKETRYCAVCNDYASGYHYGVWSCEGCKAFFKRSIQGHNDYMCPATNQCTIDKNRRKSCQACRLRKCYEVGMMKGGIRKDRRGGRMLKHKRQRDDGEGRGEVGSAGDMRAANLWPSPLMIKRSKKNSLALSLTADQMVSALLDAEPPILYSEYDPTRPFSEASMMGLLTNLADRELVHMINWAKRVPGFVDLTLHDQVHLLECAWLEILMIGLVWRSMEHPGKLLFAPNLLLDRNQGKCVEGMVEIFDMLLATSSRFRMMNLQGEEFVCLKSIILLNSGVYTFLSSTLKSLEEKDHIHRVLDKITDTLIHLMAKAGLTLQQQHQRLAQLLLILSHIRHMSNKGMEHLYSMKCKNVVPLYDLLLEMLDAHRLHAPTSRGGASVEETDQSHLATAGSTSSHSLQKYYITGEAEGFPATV
Chain of Bile acid receptor (Homo sapiens) (Q96RI1 whole entry, looked up, the tested form may be a part): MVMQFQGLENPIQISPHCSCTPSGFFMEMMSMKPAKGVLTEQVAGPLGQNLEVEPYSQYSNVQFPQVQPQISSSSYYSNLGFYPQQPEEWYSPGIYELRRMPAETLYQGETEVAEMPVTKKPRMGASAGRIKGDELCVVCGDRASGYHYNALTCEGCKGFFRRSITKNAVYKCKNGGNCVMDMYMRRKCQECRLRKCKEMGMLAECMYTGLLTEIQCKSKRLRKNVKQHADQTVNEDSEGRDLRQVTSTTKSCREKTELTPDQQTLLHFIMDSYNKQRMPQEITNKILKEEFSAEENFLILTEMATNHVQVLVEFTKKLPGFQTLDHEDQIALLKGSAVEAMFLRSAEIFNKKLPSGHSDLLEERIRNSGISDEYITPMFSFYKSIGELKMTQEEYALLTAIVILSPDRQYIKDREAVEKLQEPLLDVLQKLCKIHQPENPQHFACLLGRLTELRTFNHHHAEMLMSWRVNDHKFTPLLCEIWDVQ
Chain of X-box-binding protein 1 (Homo sapiens) (P17861 whole entry, looked up): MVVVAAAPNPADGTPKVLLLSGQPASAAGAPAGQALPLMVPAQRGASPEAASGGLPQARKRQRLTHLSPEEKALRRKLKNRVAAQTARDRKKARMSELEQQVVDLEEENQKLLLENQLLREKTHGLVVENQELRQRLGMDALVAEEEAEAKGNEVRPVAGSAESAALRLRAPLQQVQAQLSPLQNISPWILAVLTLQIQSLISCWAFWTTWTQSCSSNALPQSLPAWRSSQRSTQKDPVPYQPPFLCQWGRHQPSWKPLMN
Chain of Nuclear respiratory factor 1 (Homo sapiens) (Q16656 whole entry, looked up): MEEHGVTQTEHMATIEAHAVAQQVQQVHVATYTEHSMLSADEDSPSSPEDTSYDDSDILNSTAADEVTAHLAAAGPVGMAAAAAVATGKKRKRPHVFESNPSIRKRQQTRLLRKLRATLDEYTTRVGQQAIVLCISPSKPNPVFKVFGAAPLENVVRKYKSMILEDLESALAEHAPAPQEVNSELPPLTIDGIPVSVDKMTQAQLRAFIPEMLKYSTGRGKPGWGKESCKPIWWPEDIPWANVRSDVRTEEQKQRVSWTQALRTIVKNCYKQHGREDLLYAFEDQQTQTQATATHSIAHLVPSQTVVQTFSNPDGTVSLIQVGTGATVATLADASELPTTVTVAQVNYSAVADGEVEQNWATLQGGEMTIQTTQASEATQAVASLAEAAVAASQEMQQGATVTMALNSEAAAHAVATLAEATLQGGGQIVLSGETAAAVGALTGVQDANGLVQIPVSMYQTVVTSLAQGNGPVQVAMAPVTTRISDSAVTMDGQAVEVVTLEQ
Chain of Glucocorticoid receptor (Homo sapiens) (P04150 whole entry, looked up, the tested form may be a part): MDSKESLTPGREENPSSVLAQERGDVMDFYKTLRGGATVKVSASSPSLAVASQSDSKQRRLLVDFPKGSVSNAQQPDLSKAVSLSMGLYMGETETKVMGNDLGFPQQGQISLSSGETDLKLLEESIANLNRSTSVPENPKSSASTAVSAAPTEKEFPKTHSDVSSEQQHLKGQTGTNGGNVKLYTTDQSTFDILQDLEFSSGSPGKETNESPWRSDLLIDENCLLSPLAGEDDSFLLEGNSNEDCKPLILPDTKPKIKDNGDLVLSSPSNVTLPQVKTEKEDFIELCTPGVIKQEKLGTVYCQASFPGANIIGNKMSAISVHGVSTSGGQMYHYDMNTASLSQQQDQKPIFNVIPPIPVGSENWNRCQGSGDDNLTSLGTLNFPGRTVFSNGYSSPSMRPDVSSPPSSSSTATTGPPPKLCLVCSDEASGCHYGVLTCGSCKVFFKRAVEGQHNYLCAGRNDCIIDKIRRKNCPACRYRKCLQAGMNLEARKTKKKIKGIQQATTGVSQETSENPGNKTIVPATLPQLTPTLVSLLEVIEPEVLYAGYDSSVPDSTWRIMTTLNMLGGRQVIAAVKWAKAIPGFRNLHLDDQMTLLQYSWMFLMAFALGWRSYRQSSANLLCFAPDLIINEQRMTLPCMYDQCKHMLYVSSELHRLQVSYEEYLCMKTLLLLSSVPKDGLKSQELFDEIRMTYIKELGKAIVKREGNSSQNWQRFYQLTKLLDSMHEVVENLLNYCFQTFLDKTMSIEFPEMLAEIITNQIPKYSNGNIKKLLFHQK

Oc1cccc(O)c1
active: [10] 0.00623 µM | [13] 2.59 µM
not listed: [16] | [17] | [18] | [19] | [20]
inactive: all other assays above

CC(C)CCCCCCOC(=O)CCCCC(=O)OCCCCCCC(C)C
not listed: [5] | [9] | [10] | [12] | [17] | [18] | [19] | [20]
inactive: all other assays above

Nc1cccc2c(N)cccc12
not listed: [7] | [8] | [11] | [16] | [18] | [19] | [20]
inactive: all other assays above

O=C(O)Cc1cc(I)c(Oc2cc(I)c(O)c(I)c2)c(I)c1
inactive: [1] | [2] | [3] | [5] | [6] | [8] | [9] | [16] | [10] | [18] | [11] | [12] | [13] | [14]
active: [2] 67 µM | [4] 18.1 µM and 23 µM | [6] 34.1 µM | [19] 23.6 µM | [15] 47.9 µM and 17.2 µM

N#C[C@@H]1CC(F)(F)CN1C(=O)CNC1CC2CCC(C1)N2c1ncccn1 (stereo partly specified)
not listed: [4] | [7] | [10] | [11] | [18] | [19]
inactive: all other assays above

CCCCC(CC)COC(=O)CCCCC(=O)OCC(CC)CCCC (stereo unspecified)
not listed: [7] | [8] | [10] | [11] | [12] | [19] | [20]
inactive: all other assays above

c1ccc2c(c1)Cc1ccccc1-2
active: [5] 35.4 µM
not listed: [7] | [9] | [10] | [12] | [16] | [18] | [19] | [20]
inactive: all other assays above

NCC(F)(F)C(F)(F)C(F)(F)C(F)(F)C(F)(F)C(F)(F)C(F)(F)F
not listed: [7] | [10] | [12] | [16] | [19]
inactive: all other assays above

Cc1oc(-c2ccccc2)nc1CCOc1ccc(C[C@H](Nc2ccccc2C(=O)c2ccccc2)C(=O)O)cc1
active: [4] 16.6 µM | [14] 18.6 µM
not listed: [7] | [10] | [16] | [17] | [18] | [19] | [20]
inactive: all other assays above
